The campaign covered roughly 72,000 compounds. About 710 (0.99%) were called active. Roughly 7% stayed inconclusive and do not appear here. The list comes from a sample in which actives are over-represented; it also holds similar structures and randomly drawn compounds. Entries that show only a call come without a potency. A number with no mark means an inactive call. The call rests on the fitted dose curve; in most records, active means well fitted inhibition curve with a large enough effect; inconclusive means small, poorly fitted or top-dose-only effect; inactive means no such curve, though single readings can be large or run the other way.
Potency means the concentration at half of the fitted maximal effect.

This assay is described as follows: qHTS Assay for Inhibitors of the ERK Signaling Pathway using a Homogeneous Screening Assay. Further: nearly all actives have a fitted effect of over 55% in size. As to conditions: HEK293-V1b, vasopressin-stimulated pERK AlphaScreen; series mostly up to 57.5 µM. In short, it runs like this: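 HEK293 cells stably expressing V1b receptor, seeded overnight in 1% FBS, were treated with compounds for 30 min at 37C, then stimulated 5 min with 25 nM vasopressin; phospho-ERK read by AlphaScreen SureFire after lysis.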
In general terms: qHTS replaces the single test concentration by a dilution series.
Regarding `O=C(NC1CCCCC1)C1c2ccccc2C(=O)N1Cc1ccco1` (configuration not stated), the Potency result was “inactive”.
`Cn1nnnc1SCC(=O)N1CCN(Cc2ccccc2)CC1`: the Potency was 31.6 µM (active).
On the same count and under the same terms, under `CCC[C@@H]1C[C@@]1(CCC)C(NS(=O)(=O)c1cccc2cccnc12)c1ccc(Cl)cc1` (some centres not stated) stands “inactive”; under `COc1ccccc1OCCNCC(O)COc1cccc2[nH]c3ccccc3c12` (configuration not stated), “inactive”; under `C=C1C(=O)C23C(O)C1CCC2[C@]12COC3(O)C(O)C1C(C)(C)CC[C@H]2O` (some centres not stated), “inactive”.
Still for that read-out and setting: under `O=C(c1cc(C(F)(F)F)cc(C(F)(F)F)c1)N1CCC[C@@]2(CCN(c3ccccn3)C2)C1` stands “inactive”; under `Fc1ccc(Br)cc1/C=N/n1cnnc1`, “inactive”; under `Cc1oc2nc(SCC(=O)NCc3cccnc3)nc(N)c2c1C`, “inactive”.
Still for that read-out and setting: then `C=CCn1c(SCC(=O)Nc2nc3ccccc3s2)nnc1-c1ccccc1O`, with 15.8 µM (active).
In the case of `O=C(NCCN1CCOCC1)c1c(F)c(F)c(F)c(F)c1F`, the Potency entry was “inactive”.
For the compound `O=C(O)CS(=O)c1ccc2c3c(cccc13)C(=O)c1ccccc1-2` (configuration not stated), the activity, negative = inhibition is 22.7% [at 11.5 µM].
`C#CCCCCCCCCCCCCCCCC(=O)O`: the Potency result is “inactive”.
As for `CCC1=C(OC(=O)N(CC)CC)N2C(=O)OC(=NCC3CC3)[C@]2(C)[C@H]2C1=CC[C@H]1C(=O)N(CC(=O)OC)C(=O)[C@H]12`, the Potency result was “inactive”.
With `Oc1c(CN2CCOCC2)ccc(CN2CCOCC2)c1O`, the activity, negative = inhibition was -4.14% [at 11.5 µM].
Regarding `COc1ccc2c3c1OC1CC(O)C=C[C@@]31CCN(C)C2` (some centres not stated), the Potency entry is “inactive”.
The same measure, in the same setting: then `CC1=C(C(=O)OCc2ccccc2)C(c2ccc(C(F)(F)F)cc2)NC(=O)N1CCCCCC(=O)O` (configuration not stated), with “inactive”.
Same read-out and setting: then `Nc1ncn(C2OC(CO)C(O)C2O)c(=O)n1` (configuration not stated), with “inactive”.
For the compound `CC(C)=CC1C(C(=O)O)C1(C)C` (configuration not stated), the Potency result was “inactive”.
Take `COc1ncc2nc(-c3ccc(Cl)cc3)c(=O)n(C)c2n1`: the Potency entry was “inactive”.
Consider `Cc1nc2cnc(N3CCNCC3)nc2n(CCc2ccccc2)c1=O`, for which the Potency entry was “inactive”.
The same measure, in the same setting: under `CC1C(O)CC2C(C(=O)O)=CO[C@@H](O[C@H]3OC(CO)C(O)C(O)C3O)C21` (some centres not stated) stands “inactive”.
On to `O=C(O)c1c(Br)c(Br)c(Br)c(Br)c1C1c2ccc(O)cc2Oc2cc(O)ccc21`, for which the activity, negative = inhibition is -24.2% [at 11.5 µM].
For `Oc1ccccc1CNCc1ccccc1O`, the activity, negative = inhibition was 19.3% [at 11.5 µM].
`CC(C)C1=CC2=CC[C@@H]3[C@](C)(CO)CCC[C@]3(C)C2CC1` (some centres not stated): the Potency result is “inactive”.
In the case of `COCc1[nH]nc2c1C(C1C=CCCC1)C(C#N)=C(N)O2` (configuration not stated), the Potency result was “inactive”.
Still for that read-out and setting: under `COC(=O)C1=C(C)NC(=O)NC1/C=C/c1ccccc1` (configuration not stated) stands “inactive”.
On to `O=C1NS(=O)(=O)c2ccccc21`, for which the Potency entry is “inactive”.
In the case of `N#CC1=C(N)Oc2cc(O)ccc2C1C1CCCCC1` (configuration not stated), the Potency was 25.1 µM (active).
The same measure, in the same setting: then `CC1OC(OCC2OC(Oc3c(-c4ccc(O)c(O)c4)oc4cc(O)cc(O)c4c3=O)C(O)C(O)C2O)[C@@H](O)C(O)C1O` (some centres not stated), with “inactive”; and `COc1ccccc1-c1nnc(SCC(=O)N2CC(C)CC(C)C2)o1` (configuration not stated), with “inactive”.
For the compound `CCC1=C(OC(=O)N(CC)CC)N2C(=O)OC(=NCCc3c[nH]c4ccccc34)[C@]2(C)[C@H]2C1=CC[C@H]1C(=O)N(CC)C(=O)[C@H]12`, the Potency result is “inactive”.
For `COCCn1c(=O)c(CCc2ccccc2)nc2cnc(N3CCNCC3)nc21`, the Potency entry is “inactive”.
Turning to `CCC[C@@H]1C[C@@]1(CCC)C(NC(=O)c1ccc(-c2ccccc2)cc1)c1cccc(Cl)c1` (some centres not stated), the Potency entry was “inactive”.
For the compound `COc1ccc(CCC(=O)c2c(O)cc(OC3OC(CO)C(O)C(O)C3O[C@@H]3OC(C)C(O)C(O)C3O)cc2O)cc1O` (some centres not stated), the Potency entry is “inactive”.
The same measure, in the same setting: then `COC(=O)[C@@H]1C[C@H]2CC[C@H](O)C[C@H]2N1Cc1ccc(N2CCN(C)CC2)cc1`, with “inactive”; and `O=C(CSc1n[nH]c(-c2cccnc2)n1)Nc1ccnc2ccccc12`, with 20 µM (active).
For `NCCNCC1CCNCC1`, the activity, negative = inhibition was -16% [at 11.5 µM].
In the case of `CC(=O)OCC(=O)[C@@]1(O)CCC2C3CCC4=CC(=O)CC[C@@]4(C)[C@]3(F)C(O)C[C@]21C` (some centres not stated), the Potency entry is “inactive”.
Same read-out and setting: under `C=CCn1c(CSc2nc3ccccc3s2)nnc1SCC(=O)NCc1ccco1` stands “inactive”; under `Cc1ccc(S(=O)(=O)NC(=O)NN2C[C@H]3CCC[C@@H]3C2)cc1`, “inactive”; under `Cc1ccc(-n2ncc3c(N4CCN(c5ccc(F)cc5)CC4)ncnc32)c(C)c1`, “inactive”.
Same read-out and setting: then `O=C(NCCN1CCOCC1)c1ccc2c(c1)ncn2C1CCCC1`, with 25.1 µM (active); and `COC(=O)C1C(=O)c2c([nH]c(C(=O)OCCSC)c2C)CC1C` (configuration not stated), with “inactive”.
Same read-out and setting: under `c1nc(COc2nsnc2N2CCOCC2)cs1` stands “inactive”.
Take `Nc1nc(N)c2[nH]c(CNc3ccc(C(=O)O)cc3)nc2n1`: the activity, negative = inhibition is -2.04% [at 11.5 µM].
As to `CCCN1[C@H](C(=O)OC)C[C@@]2(O)[C@@H](O)[C@@H](O)[C@@H](O)C[C@@H]12`, the Potency result was “inactive”.
The same measure, in the same setting: then `CC1(C)OC2CO[C@]3(COS(N)(=O)=O)OC(C)(C)OC3C2O1` (some centres not stated), with “inactive”.
On to `CC(=O)c1cccc(NC(=O)c2ccncc2)c1`, for which the Potency entry is “inactive”.
Turning to `CN(C(=O)CN(CCO)CC(=O)N(C)C(C)(C)Cc1ccccc1)C(C)(C)Cc1ccccc1`, the Potency result was “inactive”.
`COc1c(C(C)C)oc2cc3oc(=O)ccc3cc12`: the Potency result was “inactive”.
Same read-out and setting: under `Oc1ccc2c(c1)OCC1c3cc4c(cc3OC21)OCO4` (configuration not stated) stands “inactive”; under `NS(=O)(=O)c1cc(Cl)c(Cl)c(S(N)(=O)=O)c1`, “inactive”; under `COc1cc(OC)c2c(c1Cl)OC1(C2=O)C(O)=CC(=O)CC1C` (configuration not stated), “inactive”.
The same measure, in the same setting: under `COC(=O)[C@@]1(Cc2ccc(OC)cc2)[C@H]2c3cc(C(=O)N4CCCC4)n(Cc4ccc(C(F)(F)F)nc4)c3C[C@H]2CN1C(=O)c1ccccc1` stands “inactive”.
Same read-out and setting: then `COc1ccccc1-c1nnc(SCC(=O)Nc2ccccc2)o1`, with 25.1 µM (active); and `CCn1c(COc2ccc(OC)cc2)nnc1SCC(=O)Nc1cc(OC)ccc1OC`, with “inactive”.
For `c1ccc(CCN2CCN=C2Cc2ccccc2)cc1`, the activity, negative = inhibition is 9.2% [at 11.5 µM].
Consider `Cc1cc(/C=N/n2cnnc2)c(C)n1-c1ccc2ncccc2c1`, for which the Potency is 15.8 µM (active).
Still for that read-out and setting: under `Nc1nc2c(nc(Cl)n2C2OC(CO)C(O)C2O)c(=O)[nH]1` (configuration not stated) stands “inactive”.
In the case of `N[C@H](C(=O)O)c1ccc(C(=O)O)c(O)c1`, the Potency entry is “inactive”.
`N#Cc1cc2[nH]c(=O)c(=O)[nH]c2cc1[N+](=O)[O-]`: the Potency result was “inactive”.
Take `COC(=O)[C@@]1(Cc2ccc(F)cc2)[C@H]2c3cc(C(=O)N4CCCC4)n(Cc4ccc(OC(F)(F)F)cc4)c3C[C@H]2CN1C(=O)c1ccccc1`: the Potency entry is “inactive”.
On the same count and under the same terms, under `COc1ccccc1NC(=O)C1=C(C)NC2=C(C(=O)CCC2)C1c1ccc(C)o1` (configuration not stated) stands “inactive”; under `Cc1cnc(CNc2cc(-c3c(C)noc3C)ncn2)cn1`, “inactive”; under `O=c1c(-c2ccc(F)cc2)nc2cnc(N3CCOCC3)nc2n1-c1ccccc1`, “inactive”.
Same read-out and setting: under `O=C(c1ccco1)N1CCN(C(=O)C2CC(c3ccc(F)cc3)=NO2)CC1` (configuration not stated) stands “inactive”; under `FC(F)(F)c1ccc(CN2C[C@@H]3C(c4ccccc4)C4(c5ccccc5)CC3(C4)[C@H]2c2ccccc2)cc1` (some centres not stated), “inactive”.
On the same count and under the same terms, under `O=C(CSc1nnc(-c2cccs2)n1Cc1ccco1)c1ccc2c(c1)OCO2` stands 31.6 µM (active).
With `CC1CC[C@@]23CCC4(C)[C@@]5(C)CCC6C(C)(C)C(O)CC[C@@]6(C)C5C=C[C@@]4(OC2=O)C3C1C` (some centres not stated), the Potency entry was “inactive”.
Still for that read-out and setting: then `CC(C)NC[C@H](O)c1ccc2ccccc2c1`, with “inactive”; and `CCC(C)C(N)C1=NC(C(=O)NC(CC(C)C)C(=O)NC(CCC(=O)O)C(=O)NC(C(=O)NCCCCC2NC(=O)C(CC(N)=O)NC(=O)C(CC(=O)O)NC(=O)C(Cc3cnc[nH]3)NC(=O)C(Cc3ccccc3)NC(=O)C(C(C)CC)NC(=O)C(CCCN)NC2=O)C(C)CC)CS1` (configuration not stated), with “inactive”; and `COc1cccc(-c2nc(Nc3ccncc3)c3ccccc3n2)c1`, with 15.8 µM (active).
